Here are results for 8 compounds from PubChem BioAssay (NCI).

About 83,000 compounds went through this panel and 20% of them were active in at least one assay; those are over-represented in the sample as a whole.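 In brief: 96-well plates, 48 h treatment, single concentration, percent growth endpoint.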 A number with no mark means an inactive call. The source made the active and inactive calls. The calls were made as follows: active = growth percent below 10; inactive = the rest.

Holding throughout (assay): NCI-60 one-dose screen, 48 h (100 = growth as untreated, 0 = no growth, -100 = all killed)
Settings in all cases: 10 µM unless noted

For assay [1], the system named is HCT-15 colon.
For assay [2], the system named is HT29 colon.
For assay [3], the system named is SNB-75 CNS.
Assay [4] deals with SNB-19 CNS.
Assay [5] has as its system U251 CNS.
Assay [6] concerns PC-3 prostate.
In assay [7] the test system is SK-MEL-5 melanoma.
For assay [8], the system named is UACC-62 melanoma.
Assay [9] relates to LOX IMVI melanoma.
The test system of assay [10] is SK-MEL-28 melanoma.
The test system of assay [11] is SK-MEL-2 melanoma.
The test system of assay [12] is EKVX NSCLC.
For assay [13], the system named is SN12C renal.
For assay [14], the system named is UO-31 renal.
For assay [15], the system named is TK-10 renal.
In assay [16] the test system is ACHN renal.
Assay [17] deals with CAKI-1 renal.
Assay [18] deals with A498 renal.
Assay [19] relates to CCRF-CEM leukemia.
For assay [20], the system named is MOLT-4 leukemia.

For the compound `O=c1[nH]c(SCc2ccccc2)nc2nc(Nc3ccc(NC(=S)Nc4ccccc4)cc3)nc(-c3ccc(O)cc3O)c12`, the growth is 108% in [1]; 115% in [2]; 84.6% in [3]; 86.9% in assay [4]; 85.3% in assay [5]; 82.6% in assay [6]. The growth was 101% in assay [7]; 87.9% in [8]; 98% in assay [9]; 94.3% in assay [10]; 87.8% in assay [11]; 95.9% in [12]. The growth in [13] is 88%; in assay [14], 107%; in assay [15], 133%; in assay [16] it was 89.5%; in assay [17], 101%; in assay [18], 108%. Also, the growth in assay [19] is 94.5%; in assay [20] it was 93%.

Take `COCCCNS(=O)(=O)c1ncnc2nc[nH]c12`: the growth is 124% in [1]; 125% in [2]; 116% in assay [3]; 122% in [4]; 124% in assay [5]; 106% in assay [6]. In addition, the growth was 109% in assay [7]; 112% in assay [8]; 111% in assay [9]; 152% in [10]; 147% in assay [11]; 101% in [12]. Also, the growth in assay [13] is 114%; in [14] it was 96.9%; in assay [15], 140%; in assay [16] it was 118%; in assay [17], 101%; in assay [18], 87%. Also, the growth was 101% in assay [19] and 102% in [20].

For `COc1cc(/C=N/NC(=O)c2ccc(C(F)(F)F)nc2Nc2ccc(Cl)cc2C)ccc1O`, the growth is 27.9% in assay [1]; 45.2% in assay [2]; 19.7% in assay [3]; 54.4% in [4]; 33.8% in assay [5]; 24.8% in [6]. In addition, the growth in assay [7] was -61.3% (active); in assay [8] it was 44.5%; in assay [9] it was 33.7%; in [10], 42.5%; in assay [11], 18.8%; in [12], 38.4%. In addition, the growth was 68.6% in assay [13]; 0.291% (active) in assay [14]; 49.7% in assay [15]; 33.4% in assay [16]; 39.6% in [17]; -37.9% (active) in [18]. The growth in assay [19] is 12.6%; in [20], -23.6% (active).

Turning to `O=C(NC1CCS(=O)(=O)C1)c1ccc(C(=O)c2ccccc2)cc1` (stereo not given), the growth was 101% in assay [1]; 106% in assay [2]; 90.9% in assay [3]; 97.9% in [4]; 90.1% in assay [5]; 101% in assay [6]. The growth is 110% in [7]; 95.6% in [8]; 95.6% in assay [9]; 89.2% in assay [10]; 7.36% (active) in assay [11]; 96.3% in [12]. For the same compound, the growth in [13] was 105%; in assay [14] it was 76.5%; in assay [15], 137%; in assay [16], 98.1%; in [17] it was 98.2%; in assay [18], 110%. Also, the growth in [19] was 127%; in assay [20] it was 109%.

For `CCOC(=O)c1sc(NC(=O)COc2ccc(/C=C3\CCc4cc(OC)ccc4C3=O)cc2)nc1C`, the growth was 102% in assay [1]; 85.8% in assay [2]; 105% in [3]; 96.1% in assay [4]; 91.2% in assay [5]; 79.5% in [6]. Further, the growth in assay [7] is 96.6%; in [8], 95.2%; in assay [9], -88.1% (active); in assay [10], 118%; in assay [11], 62.3%; in assay [12] it was 90.6%. Further, the growth in assay [13] was 86.2%; in [14] it was 14.5%; in assay [15] it was 115%; in assay [16], 103%; in assay [17], 76.7%; in assay [18], 76.6%. The growth in assay [19] was -62.6% (active); in assay [20], 7.56% (active).

For `O=C1C=CC(=O)N1c1ccccn1`, the growth in assay [1] is 97.7%; in assay [2] it was 115%; in [3], 89.3%; in [4], 96.6%; in assay [5], 110%; in assay [6] it was 99.4%. The growth in assay [7] was 111%; in assay [8], 95%; in assay [9], 93.6%; in assay [10] it was 115%; in assay [11] it was 109%; in [12] it was 118%. Moreover, the growth in assay [13] was 96.2%; in assay [14], 97.1%; in assay [15] it was 113%; in assay [16], 97.4%; in assay [17], 104%; in assay [18] it was 95.8%. In addition, the growth is 105% in [19] and 66.6% in [20].

For the compound `CCOC(CNCc1cc(C)c2[nH]c3ccccc3c2c1C)OCC`, the growth in assay [1] was 80.7%; in assay [2], 53.1%; in assay [3], 73.6%; in assay [4] it was 78.6%; in assay [5], 83.2%; in assay [6], 58.6%. For the same compound, the growth in [7] was 79.8%; in assay [8], 77.9%; in [9], 77.2%; in [10], 97.3%; in assay [11], 62.2%; in [12] it was 90%. Moreover, the growth in [13] is 69.7%; in [14], 45.1%; in [15] it was 77.3%; in assay [16], 88.3%; in assay [17], 71.4%; in assay [18], 39.8%. The values for the growth in assay [19] and in assay [20] were 77.5% and 62.5%, respectively.

For `COc1c(O)cc2c(c1CC=C(C)C)OC(=O)c1c(cc(O)c(CC=C(C)C)c1O)O2`, the growth in assay [1] is 44.1%; in [2], 86.9%; in [3], 49.7%; in assay [4] it was 48.4%; in assay [5], 27.2%; in assay [6], 24.5%. For the same compound, the growth is 40.8% in [7]; 67.2% in assay [8]; -27.5% (active) in assay [9]; 80.5% in assay [10]; 55.5% in assay [11]; 78.5% in [12]. In addition, the growth in assay [13] was 10.4%; in assay [14] it was 45.1%; in assay [15], 42%; in [16], 30.2%; in assay [17], 50.6%; in [18] it was 116%. Moreover, the growth in assay [19] is 32.2%; in assay [20], 20.6%.
